The nature of experiment [1]: ATG_GRE_CIS: Attagene CIS-FACTORIAL HepG2 Assay for human Glucocorticoid Response Elements (GRE) (AID 2282947; active = hit-call score of the fitted dose curve at least 0.9, where 1 is the maximum; inactive = score below 0.9). Conditions: HepG2 GRE cis-reporter, Attagene multiplex mRNA; actives raise or lower the signal. An outline of the steps:
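Fluorescence intensity of reporter-specific cDNA fragments, separated by capillary electrophoresis, provides the signal. Constructs carry cis-regulating promoters in transiently transfected HepG2 liver cells; 24 h incubation; fitting is bidirectional against DMSO.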

The nature of experiment [2]: ATG_PBREM_CIS: Attagene CIS-FACTORIAL HepG2 Assay for human Phenobarbital-responsive Enhancer Module (PBREM) (AID 2282955; active = hit-call score of the fitted dose curve at least 0.9, where 1 is the maximum; inactive = score below 0.9). As to conditions: HepG2 PBREM cis-reporter, Attagene multiplexed transcription; actives raise or lower the signal. An outline of the steps:
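Reporter mRNA read by RT-PCR, 6-FAM primer extension, HpaI digestion and capillary electrophoresis. Transfected HepG2 cells, 24 h compound exposure. Gain or loss of signal fitted bidirectionally relative to DMSO baseline.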

Experiment [3] can be described thus: ATG_RORE_CIS: Attagene CIS-FACTORIAL HepG2 Assay for human RAR-related Orphan Receptor Element (RORE) (AID 2282959; active = hit-call score of the fitted dose curve at least 0.9, where 1 is the maximum; inactive = score below 0.9). Conditions: HepG2 Attagene cis-factorial RORE reporter, mRNA; actives raise or lower the signal. An outline of the steps:
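Readout: fluorescent reporter mRNA by RT-PCR plus capillary electrophoresis, 24 h after dosing transfected HepG2 cells. Endogenous transcription factor activity on a cis promoter element is measured. Gain or loss of signal fitted against DMSO.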

For experiment [4], the target named is Transcription factor Sp1 (Homo sapiens) (UniProt P08047). Description: ATG_Sp1_CIS: Attagene CIS-FACTORIAL HepG2 Assay for human Specificity Protein 1 (Sp1) (AID 2282961; active = hit-call score of the fitted dose curve at least 0.9, where 1 is the maximum; inactive = score below 0.9). As to conditions: HepG2 Sp1 cis-reporter transcription, actives raise or lower the signal. An outline of the steps: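 Read-out: fluorescence of 6-FAM-labeled, HpaI-digested RT-PCR products separated by capillary electrophoresis. HepG2 cells carried transfected cis-element reporter units and were exposed to chemicals for 24 h; gain or loss of signal fitted relative to DMSO.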

For experiment [5], the target named is Signal transducer and activator of transcription 3 (Homo sapiens) (UniProt P40763). Description: ATG_STAT3_CIS: Attagene CIS-FACTORIAL HepG2 Assay for human Signal Transducer and Activator of Transcription 3 (STAT3) (AID 2282963; active = hit-call score of the fitted dose curve at least 0.9, where 1 is the maximum; inactive = score below 0.9). Conditions: HepG2, Attagene cis-factorial STAT3 reporter transcription; actives raise or lower the signal. An outline of the steps:
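Fluorescence intensity of 6-FAM-labelled reporter fragments, separated by capillary electrophoresis after RT-PCR, gave the signal. Cells were HepG2 transfected with cis-element reporter units and treated 24 h; fitting was bidirectional relative to DMSO.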

The target of experiment [6] is Hepatocyte nuclear factor 4-alpha (Homo sapiens) (UniProt P41235). Description: ATG_HNF4a_TRANS: Attagene TRANS-FACTORIAL HepG2 Assay for human Hepatocyte Nuclear Factor 4 alpha (HNF4a) (AID 2282982). As to conditions: HepG2 HNF4a transactivation reporter, mRNA readout. An outline of the steps:
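Endpoint reflects transcriptional activation of a GAL4-UAS reporter by an HNF4a-GAL4 chimera in transfected HepG2 cells, 24 h post-dosing. Fluorescence from RT-PCR products separated by capillary electrophoresis; DMSO baseline.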

Experiment [7] in a line: ATG_M_06_TRANS: Attagene TRANS-FACTORIAL HepG2 Assay for M06 Transcription Factor (Internal Marker) (AID 2282983). As to conditions: HepG2 Attagene TRANS M06 internal marker reporter. An outline of the steps: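 Background control endpoint: reporter mRNA from transiently transfected HepG2 after 24 h dosing, detected by RT-PCR with capillary electrophoresis fluorescence. Analysed for gain versus DMSO.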

Experiment [8] in a line: ATG_M_32_TRANS: Attagene TRANS-FACTORIAL HepG2 Assay for M32 Transcription Factor (Internal Marker) (AID 2282984).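 Also: transcript level of a background control reporter unit measured by RT-PCR and capillary electrophoresis.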 Conditions: HepG2 Attagene TRANS M32 internal marker reporter. An outline of the steps:
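Internal-marker readout from a multiplexed transcription reporter panel. HepG2 cells were transfected with GAL4-UAS reporter units, treated 24 hours, and reporter transcript levels determined by fluorescence after RT-PCR and capillary separation.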

The target of experiment [9] is Transcriptional activator Myb (Homo sapiens) (UniProt P10242). The experiment can be described thus: ATG_Myb_CIS: Attagene CIS-FACTORIAL HepG2 Assay for human Myeloblastosis (Myb) Proto-Oncogene Transcription Factor (AID 2282986; active = hit-call score of the fitted dose curve at least 0.9, where 1 is the maximum; inactive = score below 0.9). As to conditions: HepG2 Attagene CIS-FACTORIAL Myb reporter transcription; actives raise or lower the signal. An outline of the steps: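 HepG2, transient MRTU transfection (cis-element promoters, endogenous TF activity), 24 h compound exposure. Readout: reporter mRNA via RT-PCR, 6-FAM labeling, HpaI digest, capillary electrophoresis. Gain/loss fit vs DMSO.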

Experiment [10] addresses Peroxisome proliferator-activated receptor gamma (Homo sapiens) (UniProt P37231). Description: ATG_PPARg_TRANS: Attagene TRANS-FACTORIAL HepG2 Assay for human Peroxisome Proliferator-activated Receptor-gamma (PPARg) (AID 2283007). An outline of the steps: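 Read-out: reporter mRNA induction, detected by fluorescence after RT-PCR and capillary electrophoresis. Transiently transfected human HepG2 liver cells carrying a chimeric NR-Gal4 construct were dosed for 24 h; activity was fitted upward relative to DMSO.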

Experiment [11] has as its target human Retinoid X Receptor beta (RXRb), RXRB (gene 6257) (UniProt P28702). Description: ATG_RXRb_TRANS: Attagene TRANS-FACTORIAL HepG2 Assay for human Retinoid X Receptor beta (RXRb) (AID 2283013). An outline of the steps:
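Readout is reporter transcript induction after 24 h dosing. It is measured by RT-PCR of total RNA followed by fluorescent capillary electrophoresis. HepG2 liver cells carry transfected multiple reporter units driven by an exogenous RXRb-Gal4 fusion; activity is relative to DMSO.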

A short description of experiment [12]: TOX21_p53_BLA_p2_viability: Viability Assessment in the Tox21 HCT-116 p53 Agonism Beta-lactamase Assay, Phase 2 (AID 2283591).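 Also: compound exposure lasted 16 h at 37 °C; actives lower the ATP signal meaning cytotoxicity.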 An outline of the steps: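 HCT116 p53-bla cells, 4000/well, dosed after 5 h plating (217-fold dilution of DMSO stocks) and incubated 16 h at 37C. Viability taken as cellular ATP by CellTiter-Glo luminescence after 30 min RT; signal loss marks cytotoxicity.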

Experiment [13] has as its target Cellular tumor antigen p53 (Homo sapiens) (UniProt P04637). The experiment can be described thus: TOX21_p53_BLA_p2_ratio: Tox21 HCT-116 p53 Agonism Beta-lactamase Assay, Ratio, Phase 2 (AID 2283592). An outline of the steps:
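Plated HCT116 p53-bla cells (4000/well) received compound after 5 h, then 16 h at 37C/5% CO2. CCF4-AM added, 2 h RT. Ratio of 460 to 530 nm emission taken as the p53 reporter signal.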

Experiment [14] is described as follows: TOX21_p53_BLA_p5_viability: Viability Assessment in the Tox21 HCT-116 p53 Agonism Beta-lactamase Assay, Phase 5 (AID 2283600). An outline of the steps: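 Workflow: seed 4000 cells per well, wait 5 h, add compounds (DMSO, 217-fold dilution), incubate 16 h, load CCF4-AM 2 h, add CellTiter-Glo, read luminescence after 30 min.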
Experiment [15] is described as follows: ACEA_ER_AUC_viability: ACEA Biosciences xCELLigence Real-Time Cell Analysis on Estrogen Receptor Agonism for Viability (AID 2283782).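 Also: hit means loss of impedance signal meaning reduced cell growth or viability.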 An outline of the steps: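 Read-out: real-time electrical impedance (RT-CES) area under curve, loss of signal taken as reduced viability, normalized to DMSO baseline. T-47D cells, charcoal-stripped serum medium, compounds up to 100 uM final, continuous exposure, 80 h.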

Experiment [16] can be described thus: ATG_NFI_CIS: Attagene CIS-FACTORIAL HepG2 Assay for human Nuclear Factor I (NFI) (AID 2282989; active = hit-call score of the fitted dose curve at least 0.9, where 1 is the maximum; inactive = score below 0.9). Conditions: HepG2 cis-regulatory reporter, NFI response element transcription; actives raise or lower the signal. An outline of the steps:
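Multiplexed cis-reporter system in human HepG2 cells reports native TF activity as reporter mRNA induction 24 h post-dose. Fragments labelled with 6-FAM, HpaI-digested and resolved by capillary electrophoresis; activity fitted both directions versus DMSO.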

Experiment [17] concerns the target Cellular tumor antigen p53 (Homo sapiens) (UniProt P04637). The experiment can be described thus: TOX21_p53_BLA_p3_ratio: Tox21 HCT-116 p53 Agonism Beta-lactamase Assay, Ratio, Phase 3 (AID 2283596). An outline of the steps: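 Cells were seeded at 4000/well, rested 5 h at 37C, then dosed with DMSO compound solutions (217-fold dilution) for 16 h. CCF4-AM substrate was loaded for 2 h at room temperature, and the 460/530 nm emission ratio was fitted for gain of signal versus DMSO.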

The nature of experiment [18]: TOX21_p53_BLA_p4_viability: Viability Assessment in the Tox21 HCT-116 p53 Agonism Beta-lactamase Assay, Phase 4 (AID 2283597).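 Also: hits lower the luminescence signal meaning cytotoxicity.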 An outline of the steps: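 Readout: ATP luminescence (CellTiter-Glo), measured 30 min after reagent addition at RT. The reagent followed a 2 h CCF4-AM incubation, and the cells had been exposed to compound for 16 h at 37C.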
Experiment [19] deals with Cellular tumor antigen p53 (Homo sapiens) (UniProt P04637). The experiment can be described thus: TOX21_p53_BLA_p5_ratio: Tox21 HCT-116 p53 Agonism Beta-lactamase Assay, Ratio, Phase 5 (AID 2283599). An outline of the steps:
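HCT-116 p53-bla cells (4000/well) plated 5 h, dosed with compound (217-fold DMSO dilution) for 16 h at 37 C; CCF4-AM substrate 2 h at room temperature. Activity is the 460/530 nm emission ratio (405 nm excitation), fitted in gain-of-signal direction versus DMSO.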

The target is the same in experiment [20]. The experiment can be described thus: TOX21_p53_BLA_p4_ratio: Tox21 HCT-116 p53 Agonism Beta-lactamase Assay, Ratio, Phase 4 (AID 2283601). An outline of the steps:
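HCT-116 p53 beta-lactamase reporter cells (4000/well) preincubated 5 h, then compound (217-fold dilution of DMSO stock) for 16 h at 37C. CCF4-AM substrate added 2 h at room temperature; 460/530 nm emission ratio fitted upward versus DMSO.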

Records with an inconclusive call do not appear. The source made the active and inactive calls. The calls were made as follows, unless noted: active = hit-call score of the fitted dose curve at least 0.9, where 1 is the maximum; inconclusive = response in the unintended direction; inactive = score below 0.9.

Chain of Transcriptional activator Myb (Homo sapiens) (P10242 whole entry, looked up): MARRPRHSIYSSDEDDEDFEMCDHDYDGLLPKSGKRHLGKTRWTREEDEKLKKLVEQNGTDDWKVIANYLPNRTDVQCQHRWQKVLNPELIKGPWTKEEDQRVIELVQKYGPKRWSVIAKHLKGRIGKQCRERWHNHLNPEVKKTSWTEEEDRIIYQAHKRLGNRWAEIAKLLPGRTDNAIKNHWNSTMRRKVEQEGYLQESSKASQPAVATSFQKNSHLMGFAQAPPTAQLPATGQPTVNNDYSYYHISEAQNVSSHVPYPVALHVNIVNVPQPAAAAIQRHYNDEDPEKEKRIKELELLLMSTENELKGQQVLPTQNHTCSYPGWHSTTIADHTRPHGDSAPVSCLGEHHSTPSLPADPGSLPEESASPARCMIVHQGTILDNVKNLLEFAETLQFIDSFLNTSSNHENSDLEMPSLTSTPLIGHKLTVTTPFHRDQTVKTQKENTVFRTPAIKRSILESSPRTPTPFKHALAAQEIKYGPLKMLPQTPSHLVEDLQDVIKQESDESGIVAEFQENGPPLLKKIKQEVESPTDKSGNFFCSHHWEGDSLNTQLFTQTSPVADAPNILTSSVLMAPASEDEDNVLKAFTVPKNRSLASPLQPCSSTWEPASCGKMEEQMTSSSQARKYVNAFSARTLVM
Chain of Peroxisome proliferator-activated receptor gamma (Homo sapiens) (P37231 whole entry, looked up, the tested form may be a part): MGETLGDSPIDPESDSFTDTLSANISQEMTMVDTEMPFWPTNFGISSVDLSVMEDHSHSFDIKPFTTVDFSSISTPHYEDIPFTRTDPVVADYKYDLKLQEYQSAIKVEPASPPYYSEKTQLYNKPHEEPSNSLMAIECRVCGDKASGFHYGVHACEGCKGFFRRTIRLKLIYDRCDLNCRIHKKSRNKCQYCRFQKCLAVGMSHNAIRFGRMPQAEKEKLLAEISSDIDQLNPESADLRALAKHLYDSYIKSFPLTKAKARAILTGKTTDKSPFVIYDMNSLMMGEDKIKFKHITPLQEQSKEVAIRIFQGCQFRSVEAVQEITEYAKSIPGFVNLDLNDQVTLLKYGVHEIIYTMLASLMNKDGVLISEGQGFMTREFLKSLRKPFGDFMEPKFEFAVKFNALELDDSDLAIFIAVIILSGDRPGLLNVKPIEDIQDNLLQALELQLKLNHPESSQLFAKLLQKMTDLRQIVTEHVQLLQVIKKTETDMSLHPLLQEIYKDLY
Chain of Transcription factor Sp1 (Homo sapiens) (P08047 whole entry, looked up): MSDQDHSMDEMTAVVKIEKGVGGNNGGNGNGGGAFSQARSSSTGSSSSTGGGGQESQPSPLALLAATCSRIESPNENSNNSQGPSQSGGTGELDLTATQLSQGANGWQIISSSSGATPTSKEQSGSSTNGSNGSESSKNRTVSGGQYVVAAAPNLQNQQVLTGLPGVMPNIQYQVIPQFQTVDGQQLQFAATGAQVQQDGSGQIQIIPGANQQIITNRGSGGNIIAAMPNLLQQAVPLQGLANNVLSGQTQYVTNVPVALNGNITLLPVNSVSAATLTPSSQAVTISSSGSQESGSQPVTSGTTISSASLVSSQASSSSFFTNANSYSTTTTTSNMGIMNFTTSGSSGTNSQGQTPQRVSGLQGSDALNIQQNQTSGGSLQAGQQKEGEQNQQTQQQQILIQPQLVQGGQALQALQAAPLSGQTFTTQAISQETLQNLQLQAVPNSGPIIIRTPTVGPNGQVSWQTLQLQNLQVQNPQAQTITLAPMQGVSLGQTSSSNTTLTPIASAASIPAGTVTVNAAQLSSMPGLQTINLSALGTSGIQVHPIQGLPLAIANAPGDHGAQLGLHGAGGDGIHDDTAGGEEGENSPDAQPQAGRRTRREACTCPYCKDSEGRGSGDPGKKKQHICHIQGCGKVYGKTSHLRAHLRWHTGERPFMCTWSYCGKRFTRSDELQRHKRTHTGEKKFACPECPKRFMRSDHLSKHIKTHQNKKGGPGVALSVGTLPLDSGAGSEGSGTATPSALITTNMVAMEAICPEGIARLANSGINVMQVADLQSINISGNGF
Chain of human Retinoid X Receptor beta (RXRb), RXRB (gene 6257) (P28702 whole entry, looked up, the tested form may be a part): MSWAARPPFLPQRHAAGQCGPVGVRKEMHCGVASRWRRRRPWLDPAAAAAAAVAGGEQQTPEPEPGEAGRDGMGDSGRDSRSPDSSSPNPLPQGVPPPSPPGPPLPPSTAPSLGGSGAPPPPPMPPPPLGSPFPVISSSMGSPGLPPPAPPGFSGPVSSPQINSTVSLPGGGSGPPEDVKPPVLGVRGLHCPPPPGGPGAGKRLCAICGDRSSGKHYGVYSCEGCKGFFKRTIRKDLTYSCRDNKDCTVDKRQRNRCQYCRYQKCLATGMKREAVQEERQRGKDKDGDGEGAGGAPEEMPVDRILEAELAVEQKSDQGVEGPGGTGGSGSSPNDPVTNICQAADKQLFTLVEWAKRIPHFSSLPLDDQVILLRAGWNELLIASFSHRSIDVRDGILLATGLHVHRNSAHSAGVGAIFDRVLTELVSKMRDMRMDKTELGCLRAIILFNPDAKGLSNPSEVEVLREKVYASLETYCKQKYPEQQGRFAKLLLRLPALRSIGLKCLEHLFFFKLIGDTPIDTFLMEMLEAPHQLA
Chain of Cellular tumor antigen p53 (Homo sapiens) (P04637 whole entry, looked up): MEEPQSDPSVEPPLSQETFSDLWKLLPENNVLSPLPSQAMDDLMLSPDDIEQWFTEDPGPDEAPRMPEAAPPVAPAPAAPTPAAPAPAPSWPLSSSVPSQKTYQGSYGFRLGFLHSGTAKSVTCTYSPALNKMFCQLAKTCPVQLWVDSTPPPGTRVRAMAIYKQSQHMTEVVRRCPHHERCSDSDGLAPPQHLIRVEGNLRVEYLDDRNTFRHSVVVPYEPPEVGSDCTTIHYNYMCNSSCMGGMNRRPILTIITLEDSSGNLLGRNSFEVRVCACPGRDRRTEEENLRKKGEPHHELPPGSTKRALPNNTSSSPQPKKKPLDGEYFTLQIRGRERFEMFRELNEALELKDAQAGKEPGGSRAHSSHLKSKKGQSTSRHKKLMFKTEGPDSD
Chain of Hepatocyte nuclear factor 4-alpha (Homo sapiens) (P41235 whole entry, looked up, the tested form may be a part): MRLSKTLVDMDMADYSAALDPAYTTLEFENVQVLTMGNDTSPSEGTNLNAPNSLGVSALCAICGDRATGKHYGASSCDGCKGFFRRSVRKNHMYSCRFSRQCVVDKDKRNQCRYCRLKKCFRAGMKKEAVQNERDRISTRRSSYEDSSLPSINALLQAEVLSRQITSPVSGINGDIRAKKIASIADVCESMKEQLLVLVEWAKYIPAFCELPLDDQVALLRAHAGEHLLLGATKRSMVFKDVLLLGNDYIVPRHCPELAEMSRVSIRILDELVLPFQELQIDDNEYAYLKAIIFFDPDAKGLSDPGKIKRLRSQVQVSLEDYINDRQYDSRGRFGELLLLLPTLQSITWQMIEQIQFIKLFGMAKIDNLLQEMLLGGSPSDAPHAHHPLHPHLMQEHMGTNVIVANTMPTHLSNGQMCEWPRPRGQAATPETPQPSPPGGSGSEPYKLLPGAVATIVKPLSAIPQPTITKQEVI
Chain of Signal transducer and activator of transcription 3 (Homo sapiens) (P40763 whole entry, looked up, the tested form may be a part): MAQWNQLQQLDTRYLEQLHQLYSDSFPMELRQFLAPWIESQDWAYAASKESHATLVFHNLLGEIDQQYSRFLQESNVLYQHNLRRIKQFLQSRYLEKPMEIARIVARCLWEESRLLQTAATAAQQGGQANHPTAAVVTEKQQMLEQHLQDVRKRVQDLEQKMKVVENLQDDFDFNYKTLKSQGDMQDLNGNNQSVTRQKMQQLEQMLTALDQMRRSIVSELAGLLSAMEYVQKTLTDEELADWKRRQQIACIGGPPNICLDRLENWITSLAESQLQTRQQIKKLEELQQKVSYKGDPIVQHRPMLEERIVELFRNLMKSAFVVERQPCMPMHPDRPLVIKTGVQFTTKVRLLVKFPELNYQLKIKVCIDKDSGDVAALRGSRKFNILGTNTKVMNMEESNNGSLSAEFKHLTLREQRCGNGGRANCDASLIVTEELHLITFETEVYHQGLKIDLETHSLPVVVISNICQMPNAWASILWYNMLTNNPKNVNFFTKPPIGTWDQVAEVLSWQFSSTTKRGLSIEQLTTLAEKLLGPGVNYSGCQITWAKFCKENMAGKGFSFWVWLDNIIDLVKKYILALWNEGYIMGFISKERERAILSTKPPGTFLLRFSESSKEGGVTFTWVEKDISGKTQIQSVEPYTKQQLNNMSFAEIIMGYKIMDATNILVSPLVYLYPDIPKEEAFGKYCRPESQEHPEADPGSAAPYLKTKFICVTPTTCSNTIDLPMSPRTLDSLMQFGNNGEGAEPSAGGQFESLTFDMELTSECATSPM

As for `C=CCc1ccc(OC(=O)Cc2ccccc2)c(OC)c1`, the molecule was called inactive in [1], in [2], in [3], in [4], in experiment [5] and in experiment [6]. For the same molecule, the call in experiment [7], in [8], in experiment [9], in [11], in experiment [12] and in experiment [13] was inactive. The outcome in experiment [14] and in experiment [15] was inactive. Further, the concentration at half-maximal activity (AC50) in experiment [10] was 19 µM (active).

Turning to `[N-]=[N+]=CC(=O)OC[C@H](N)C(=O)O`, the molecule was classed as inactive in experiment [3], in [4], in experiment [5], in [7], in [8] and in experiment [9]. Further, the call in [16], in experiment [12], in experiment [13], in experiment [17], in experiment [18] and in experiment [19] was inactive. For the same molecule, the result in experiment [14] and in [20] was inactive.

Take `CC(C)(Cl)Cl`: the result in experiment [1], in experiment [2], in experiment [4], in experiment [5], in [8] and in experiment [16] was inactive. Also, the molecule was called inactive in experiment [10], in [13], in experiment [17], in [19], in experiment [14] and in experiment [20]. Also, the call in experiment [15] was inactive.

In the case of `CC(O)CN(CC(C)O)CC(C)O` (centres undefined), the molecule was called inactive in experiment [1], in experiment [2], in experiment [3], in experiment [5], in experiment [8] and in experiment [9]. The molecule was called inactive in [16], in experiment [12], in experiment [13], in experiment [17], in experiment [18] and in [19]. Moreover, the molecule was classed as inactive in experiment [14], in experiment [20] and in experiment [15].

Regarding `S=c1[nH]c2ccccc2[nH]1`, the outcome in experiment [1], in experiment [2], in experiment [3], in experiment [6], in [7] and in experiment [9] was inactive. Further, the call in experiment [16], in experiment [10], in experiment [11], in [12], in experiment [17] and in experiment [18] was inactive. In addition, the outcome in experiment [14], in experiment [20] and in experiment [15] was inactive.

For the molecule `CCC(=O)c1ccc(Cl)cc1`, the molecule was classed as inactive in experiment [1], in experiment [2], in experiment [5], in experiment [6], in [7] and in experiment [8]. The outcome in experiment [9], in experiment [16], in experiment [11] and in [15] was inactive.

As for `CCCCOP(=O)(O)OCCCC`, the molecule was classed as inactive in [1], in experiment [5], in experiment [6], in experiment [7], in [8] and in experiment [9]. In addition, the molecule was classed as inactive in [10]. Besides, the AC50 in experiment [15] was 20.3 µM (active).

Turning to `C=CCO`, the call in [1], in experiment [2], in [4], in experiment [5], in [8] and in experiment [9] was inactive. For the same molecule, the molecule was classed as inactive in experiment [16], in experiment [13], in experiment [17], in experiment [19], in experiment [14] and in experiment [20].

`Nc1ccccc1C(=O)Oc1ccc2ccccc2c1`: the call in [1], in experiment [2], in experiment [3], in experiment [7], in experiment [11] and in [13] was inactive. The outcome in [17], in [18], in experiment [14] and in experiment [20] was inactive. Further, the AC50 in experiment [4] is 56.2 µM (active); in experiment [9], 162 µM (active); in experiment [16], 85.4 µM (active); in experiment [10] it was 54.9 µM (active); in experiment [12], 85.3 µM (active); in [19], 83.5 µM (active). The AC50 in experiment [15] was 24.4 µM (active).

The values above are taken from PubChem BioAssay (EPA / NIEHS).
